Measured values: ChEMBL document CHEMBL4513216, “Probing the Open Global Health Chemical Diversity Library for Multistage-Active Starting Points for Next-Generation Antimalarials” (ACS Infect Dis, 2020)
The campaign covered roughly 69,000 compounds. About 8,600 (12%) showed an effect of 50% or more. This excerpt belongs to a sample that is enriched for strong results.

system: Plasmodium berghei; assay: Screen against P. berghei liver stage (PbLuc), transformed with Luciferase, at 10uM; assay type: functional, HepG2; details: tested at 10 uM

Compared with N#Cc1cnc2cc(F)cc(F)c2c1NC1CCN(CC(N)=O)CC1, CC(NC(=O)NCCCc1n[nH]c(N)c1C#N)c1ccc(F)c(F)c1 (configuration not stated) is higher in INHIBITION: -71.1% for the first, -23.8% for the second.

First: CCCc1cc(C(=O)N[C@@H](CO)[C@@H](O)c2ccccc2)n(C)n1
Second: CC(C)(C)CC(=O)NCC(=O)Nc1ccn(Cc2ccccc2)n1
The INHIBITION of the first is lower: 20.3% for the first, 21.6% for the second.

Compared with CCn1nc(C)cc1C(=O)N1C[C@@H]2C[C@@H](C)O[C@@H]2C1, CC(=O)c1cc(CN2C[C@@H]3CC[C@H]2CN(Cc2c(C)noc2C)C3)cs1 is lower in INHIBITION: 1.7% for the first, -33.5% for the second.

Going from CCN(Cc1noc(CC(C)C)n1)Cc1ncccc1C(=O)O to CCN(Cc1noc(CC(C)C)n1)Cc1ccccc1C(=O)O, the INHIBITION rises from 35.9% to 58.2%.

Going from CCN(Cc1noc(CC(C)C)n1)Cc1ccccc1Cl to CCN(Cc1noc(CC(C)C)n1)Cc1ccccc1C, the INHIBITION falls from 50.8% to 42.4%.

Going from CCN(Cc1noc(CC(C)C)n1)Cc1ccccc1OCC(=O)O to CCN(Cc1noc(CC(C)C)n1)Cc1cccc(F)c1O, the INHIBITION rises from 11.8% to 45.2%.

Going from CCC1COCCN1C(=O)NCc1nccn1Cc1ccccc1 (configuration not stated) to CC(C)n1cnc2c1C(C(=O)N(C)C)N(Cc1ccccc1)CC2 (configuration not stated), the INHIBITION falls from 40.7% to 4.61%.

Compared with CCCC1CCCN(C(=O)CCn2cccn2)CC1 (configuration not stated), CC(=O)Nc1nc(CN2CCOC(Cn3cccn3)C2)cs1 (configuration not stated) is higher in INHIBITION: 30.76% for the first, 31.3% for the second.

Compared with CC(C)C(=O)N1CC[C@H]2N(C)CC[C@@]2(C(=O)N2CCOCC2)CC1, COC[C@@]12CCC[C@@H]1CN(C(=O)N1CCCC1)C2 is higher in INHIBITION: 14.9% for the first, 18.6% for the second.

Going from C1CCN(CCO[C@@H]2CC[C@H]3[C@H]2OCCN3CC2CCOCC2)C1 to COC[C@@]12CCC[C@@H]1CN(C(=O)COC1CCCC1)C2, the INHIBITION falls from 34.4% to 32.5%.

Compared with Cc1nccn1-c1ccc(C(C)NCc2cccn2C)cc1 (configuration not stated), Cc1nccn1-c1ccc(C(C)NCc2cc[nH]n2)cc1 (configuration not stated) is lower in INHIBITION: 53.4% for the first, 50.8% for the second.

Going from Cc1nccn1-c1ccc(N2CCC(N[C@H](C)C(C)C)CC2)cc1 to Cc1nccn1-c1ccc(N2CCC(NC(C)C(C)C)CC2)cc1 (configuration not stated), the INHIBITION falls from 43% to 25.8%.

Going from COc1ccc(C)cc1C(C)NCc1cccn1C (configuration not stated) to CC(NCc1cccn1C)c1noc(-c2ccc(Cl)cc2)n1 (configuration not stated), the INHIBITION rises from -40.7% to -1.15%.

First: Cc1nc(CNC(C)c2ccc(OCC(=O)NC3CC3)cc2)cs1 (configuration not stated)
Second: CC(NCc1ccc(OCC(N)=O)cc1)c1ccc(Cl)c(Cl)c1 (configuration not stated)
The INHIBITION of the first is higher: 33.7% for the first, -6.91% for the second.

Compared with CCOc1ccc(CNC(C)c2ccc3[nH]c(=O)[nH]c3c2)cc1 (configuration not stated), Cc1nccn1-c1ccc(C(C)NCc2ncc[nH]2)cc1 (configuration not stated) is higher in INHIBITION: 4.71% for the first, 50% for the second.

Compared with COc1cc2c(cc1OC)CN(C(=O)NCC1CCCO1)CC2 (configuration not stated), O=C(NCC1CCCO1)c1csc(Cc2ccccc2)n1 (configuration not stated) is lower in INHIBITION: 18.9% for the first, -87.7% for the second.

Going from Cc1c(C(=O)O)oc2ccc(I)cc12 to CCc1ccc2nc(C)cc(C(=O)N[C@@H]3C[C@@H](CO)N(C)C3)c2c1, the INHIBITION falls from 26.3% to 22.1%.

Going from Cc1nn(C)c(N(C)C)c1CNCCS(C)(=O)=O to CNS(=O)(=O)CC(=O)NC(c1cc(C)sc1C)C(C)C (configuration not stated), the INHIBITION rises from -21.915% to 16.6%.

Going from O=C(CC1[C@H]2CN(C(=O)CO)C[C@@H]12)Nc1cccnc1 (some centres not stated) to CN(C)CC(=O)N1C[C@H]2CCC[C@@]2(COc2ccccn2)C1, the INHIBITION rises from 42.6% to 52.9%.

Compared with Cn1c(=O)[nH]c(=O)c2c1nc1n2CC(c2ccc(Br)cc2)O1 (configuration not stated), COCC1Cn2nnc(-c3cnn(C)c3)c2CN1Cc1ccc(C)s1 (configuration not stated) is higher in INHIBITION: 1.985% for the first, 11.8% for the second.

Going from O=C(NCC1CC[C@@]2(CNCCOC2)O1)c1cnccn1 (some centres not stated) to O=C(NCC1CCC2(CCNCC2)CO1)c1cnccn1 (configuration not stated), the INHIBITION rises from 5.36% to 73.3%.

First: Nc1nc(C(=O)NCC2CCC3(CCNCC3)CO2)cs1 (configuration not stated)
Second: Cc1ncsc1C(=O)NCC1CCC2(CCNCC2)CO1 (configuration not stated)
The INHIBITION of the first is higher: 55.6% for the first, -10.9% for the second.

Going from O=C(NCC1CCC2(CCNCC2)CO1)c1ccno1 (configuration not stated) to CN(C)C(=O)N1C[C@H]2CCC[C@@]2(COc2ccccn2)C1, the INHIBITION falls from 5.36% to -9.67%.

Going from CCN1CCOC(CNCc2cccc(OCc3ccccn3)c2)C1 (configuration not stated) to O=C(c1ncccn1)N1C[C@H]2CCC[C@@]2(COc2ccccn2)C1, the INHIBITION rises from -62.8% to -15.1%.

Compared with CN(C)c1cc(CNC(=O)c2c(F)cccc2F)ccn1, COC(=O)c1ccc(-c2cc(C(F)(F)F)cc(N(C)C)n2)cc1 is higher in INHIBITION: -7.35% for the first, 23.6% for the second.

Compared with Cn1cc(C(=O)NC(Cn2cccn2)C(C)(C)C)cn1 (configuration not stated), Cn1cc(N2CCC3(CCN(C(=O)c4cccn4C)C3)C2=O)cn1 (configuration not stated) is lower in INHIBITION: 35.2% for the first, 23.6% for the second.

Compared with CCc1nc(CNC(C)c2cccc(N3CCCC3=O)c2)cs1 (configuration not stated), Cc1cccc(C(C(=O)NC(C)(C)CN2CCCC2)N(C)C)c1 (configuration not stated) is lower in INHIBITION: 10.8% for the first, -13.2% for the second.

Compared with Cc1ccsc1CN(Cc1ncccc1C(=O)O)C1CC1, Cc1ccsc1CN(C)Cc1ncccc1C(=O)O is higher in INHIBITION: 31.9% for the first, 68.3% for the second.

First: CC(C)c1nc(CN(C)Cc2ncccc2C(=O)O)cs1
Second: CN(C)c1ccc(CN(CC2CCCO2)C(=O)c2csnn2)cc1 (configuration not stated)
The INHIBITION of the first is higher: 15.7% for the first, 11.8% for the second.

Going from COc1cccc(CCC(=O)N2CCN(CC(C)(C)O)CC2)c1 to COCCNC(=O)c1nnc2ccc(N3CCOCC3)cc2n1, the INHIBITION rises from 4.3% to 54%.

Going from CNC(=O)c1nnc2ccc(N3CCOCC3)cc2n1 to CCNC(=O)c1nnc2ccc(N3CCOCC3)cc2n1, the INHIBITION rises from -12.2% to 30%.

First: Cn1cccc1C(=O)N1CCC2(CC1)CN(c1ccccc1)C(=O)CO2
Second: Cn1cccc1C(=O)N1CCC2(CC1)CN(c1ccsc1)C(=O)CO2
The INHIBITION of the first is lower: 33.4% for the first, 71.9% for the second.

First: Cn1cc(N2CC3(CCN(C(=O)c4cccn4C)CC3)OCC2=O)cn1
Second: Cn1cccc1C(=O)N1CCC2(CC1)CN(c1cncnc1)C(=O)CO2
The INHIBITION of the first is higher: 73% for the first, 11.4% for the second.

Going from CN1CC(=O)N(c2ccsc2)CC12CCN(C(=O)c1cccn1C)C2 (configuration not stated) to CC1(c2cc[nH]n2)CCN(C(=O)c2ccc(Cl)cc2)CC1, the INHIBITION falls from 19.4% to -2.09%.

Compared with COCCC(=O)N1C[C@H]2CCC[C@@]2(COC)C1, COCC(=O)N1C[C@H]2CCC[C@@]2(COC)C1 is higher in INHIBITION: 24.6% for the first, 85.2% for the second.

Going from CCOCC(=O)N1C[C@H]2CCC[C@@]2(COC)C1 to COC[C@@]12CCC[C@@H]1CN(C(=O)CN(C)C)C2, the INHIBITION rises from -0.284% to 56.4%.
